Laboratory results taken from PubChem BioAssay AID1159580 (chemical genetic matrix, 2015).
Out of some 5,500 compounds screened, about 2,000 (36%) were called active. About 18% were inconclusive and are not listed. Rule as the data show it: active = normalized growth mostly below about 0.91 (no sharp cut-off); inconclusive = no clear call, values can overlap the other calls; inactive = mostly above about 0.92. This is one part of the list.

Experiment: chemical genetic growth profiling, strain panel (AID 1159580);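 also: tested at 20 µM; growth read once vehicle control cultures reached saturation at 30 °C; 1 = growth at the plate median or of vehicle wells; lower values mean less growth of the strain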
Conditions: growth OD

Measured: normalized growth

Oc1c(Cl)cc(Cl)c2cccnc12
active: S. cerevisiae deletion strains, locus YJR066W, strain TOR1, active compounds read low -0.00116 | S. cerevisiae deletion strains, locus YJR075W, strain HOC1, active compounds read low 0.0672 | S. cerevisiae deletion strains, locus YKL009W, strain mrt4, active compounds read low 0.092 | S. cerevisiae deletion strains, locus YKL068W, active compounds read low 0.0598 | S. cerevisiae deletion strains, locus YKL085W, strain MDH1 (second series), active compounds read low 0.057 | S. cerevisiae deletion strains, locus YKL085W, strain MDH1, active compounds read low 0.057 | S. cerevisiae deletion strains, locus YKL160W, strain elf1, active compounds read low 0.067 | S. cerevisiae deletion strains, locus YKL190W, strain CNB1, active compounds read low 0.0458 | S. cerevisiae deletion strains, locus YKR001C, strain vps1, active compounds read low 0.0676 | S. cerevisiae deletion strains, locus YKR026C, strain gcn3, active compounds read low 0.0676 | S. cerevisiae deletion strains, locus YKR091W, strain srl3, active compounds read low 0.0658 | S. cerevisiae deletion strains, locus YLL001W, strain dnm1, active compounds read low 0.0628 | S. cerevisiae deletion strains, locus YLL026W, active compounds read low 0.0652 | S. cerevisiae deletion strains, locus YLL041C, strain sdh2, active compounds read low 0.0595 | S. cerevisiae deletion strains, locus YLR027C, strain aat2, active compounds read low 0.0596 | S. cerevisiae deletion strains, locus YLR039C, strain RIC1, active compounds read low 0.0746 | S. cerevisiae deletion strains, locus YLR058C, strain SHM2, active compounds read low 0.0468 | S. cerevisiae deletion strains, locus YLR102C, strain apc9, active compounds read low 0.0634 | S. cerevisiae deletion strains, locus YLR113W, strain HOG1, active compounds read low 0.152 | S. cerevisiae deletion strains, locus YLR221C, strain rsa3, active compounds read low 0.0659 | S. cerevisiae deletion strains, locus YLR258W, strain gsy2, active compounds read low 0.0626 | S. cerevisiae deletion strains, locus YLR262C, strain YPT6 (second series), active compounds read low 0.0862 | S. cerevisiae deletion strains, locus YLR262C, strain YPT6, active compounds read low 0.0908 | S. cerevisiae deletion strains, locus YLR268W, strain sec22, active compounds read low 0.0715 | S. cerevisiae deletion strains, locus YLR320W, strain mms22, active compounds read low 0.0895 | S. cerevisiae deletion strains, locus YLR330W, strain CHS5, active compounds read low 0.0519 | S. cerevisiae deletion strains, locus YLR342W, strain FKS1 (second series), active compounds read low 0.0706 | S. cerevisiae deletion strains, locus YLR342W, strain FKS1, active compounds read low 0.068 | S. cerevisiae deletion strains, locus YLR357W, strain rsc2, active compounds read low 0.116 | S. cerevisiae deletion strains, locus YLR370C, strain arc18, active compounds read low 0.0682 | S. cerevisiae deletion strains, locus YLR371W, strain rom2, active compounds read low 0.0693 | S. cerevisiae deletion strains, locus YLR384C, strain iki3, active compounds read low 0.0654 | S. cerevisiae deletion strains, locus YLR418C, strain cdc73, active compounds read low 0.106 | S. cerevisiae deletion strains, locus YML016C, strain PPZ1, active compounds read low 0.0467 | S. cerevisiae deletion strains, locus YML032C, strain rad52, active compounds read low 0.0695 | S. cerevisiae deletion strains, locus YML120C, strain ndi1, active compounds read low 0.0608 | S. cerevisiae deletion strains, locus YML124C, strain tub3, active compounds read low 0.0633 | S. cerevisiae deletion strains, locus YMR058W, strain fet3, active compounds read low 0.0638 | S. cerevisiae deletion strains, locus YMR078C, strain ctf18, active compounds read low 0.0725 | S. cerevisiae deletion strains, locus YMR125W, strain sto1, active compounds read low 0.0693 | S. cerevisiae deletion strains, locus YMR129W, active compounds read low 0.0704 | S. cerevisiae deletion strains, locus YMR205C, strain PFK2, active compounds read low 0.087 | S. cerevisiae deletion strains, locus YMR223W, strain ubp8, active compounds read low 0.0733 | S. cerevisiae deletion strains, locus YMR231W, strain pep5, active compounds read low 0.0731 | S. cerevisiae deletion strains, locus YMR263W, strain SAP30, active compounds read low 0.057 | S. cerevisiae deletion strains, locus YMR307W, strain GAS1, active compounds read low 0.101 | S. cerevisiae deletion strains, locus YNL067W, strain RPL9B, active compounds read low 0.0516 | S. cerevisiae deletion strains, locus YNL071W, strain lat1, active compounds read low 0.0698 | S. cerevisiae deletion strains, locus YNL128W, strain TEP1, active compounds read low 0.0643 | S. cerevisiae deletion strains, locus YNL153C, strain GIM3, active compounds read low 0.0512 | S. cerevisiae deletion strains, locus YNL183C, strain NPR1, active compounds read low -0.00339 | S. cerevisiae deletion strains, locus YNL209W, strain ssb2, active compounds read low 0.0648 | S. cerevisiae deletion strains, locus YNL233W, strain BNI4, active compounds read low 0.0545 | S. cerevisiae deletion strains, locus YNL248C, strain rpa49, active compounds read low 0.0607 | S. cerevisiae deletion strains, locus YNL250W, strain rad50, active compounds read low 0.0707 | S. cerevisiae deletion strains, locus YNL271C, strain bni1, active compounds read low 0.0672 | S. cerevisiae deletion strains, locus YNL298W, strain CLA4, active compounds read low 0.0667 | S. cerevisiae deletion strains, locus YNL307C, strain MCK1, active compounds read low 0.0744 | S. cerevisiae deletion strains, locus YNL322C, strain KRE1 (second series), active compounds read low 0.0728 | S. cerevisiae deletion strains, locus YNL322C, strain KRE1, active compounds read low 0.0468 | S. cerevisiae deletion strains, locus YNR049C, strain mso1, active compounds read low 0.0631 | S. cerevisiae deletion strains, locus YNR052C, strain pop2, active compounds read low 0.0629 | S. cerevisiae deletion strains, locus YOL006C, strain TOP1, active compounds read low 0.108 | S. cerevisiae deletion strains, locus YOL147C, strain pex11, active compounds read low 0.0586 | S. cerevisiae deletion strains, locus YOR001W, strain rrp6, active compounds read low 0.072 | S. cerevisiae deletion strains, locus YOR061W, strain CKA2, active compounds read low 0.045 | S. cerevisiae deletion strains, locus YOR069W, strain VPS5, active compounds read low 0.046 | S. cerevisiae deletion strains, locus YOR070C, strain gyp1, active compounds read low 0.0611 | S. cerevisiae deletion strains, locus YOR080W, strain dia2, active compounds read low 0.0794 | S. cerevisiae deletion strains, locus YOR083W, strain WHI5, active compounds read low 0.0648 | S. cerevisiae deletion strains, locus YOR106W, strain vam3, active compounds read low 0.0647 | S. cerevisiae deletion strains, locus YOR136W, strain idh2, active compounds read low 0.0779 | S. cerevisiae deletion strains, locus YOR144C, strain elg1, active compounds read low 0.0585 | S. cerevisiae deletion strains, locus YOR184W, strain ser1, active compounds read low 0.0845 | S. cerevisiae deletion strains, locus YOR231W, strain MKK1, active compounds read low 0.105 | S. cerevisiae deletion strains, locus YOR265W, strain rbl2, active compounds read low 0.0654 | S. cerevisiae deletion strains, locus YOR270C, strain vph1, active compounds read low 0.0804 | S. cerevisiae deletion strains, locus YOR290C, strain snf2, active compounds read low 0.062 | S. cerevisiae deletion strains, locus YOR316C, strain cot1, active compounds read low 0.0632 | S. cerevisiae deletion strains, locus YPL051W, strain arl3, active compounds read low 0.0645 | S. cerevisiae deletion strains, locus YPL055C, strain LGE1, active compounds read low 0.0675 | S. cerevisiae deletion strains, locus YPL078C, strain atp4, active compounds read low 0.0648 | S. cerevisiae deletion strains, locus YPL106C, strain sse1, active compounds read low 0.0892 | S. cerevisiae deletion strains, locus YPL240C, strain hsp82, active compounds read low 0.0586 | S. cerevisiae deletion strains, locus YPL241C, strain CIN2, active compounds read low 0.0475 | S. cerevisiae deletion strains, locus YPL256C, strain CLN2, active compounds read low 0.126 | S. cerevisiae deletion strains, locus YPR119W, strain clb2, active compounds read low 0.0705 | S. cerevisiae deletion strains, locus YPR141C, strain kar3, active compounds read low 0.0755 | S. cerevisiae deletion strains, locus YPR163C, strain tif3, active compounds read low 0.074 | S. cerevisiae deletion strains, locus YPR167C, strain met16, active compounds read low 0.0659 | S. cerevisiae deletion strains, strain wtn01, active compounds read low 0.0707 | S. cerevisiae strains, strain wild type, active compounds read low 0.0471
